# Hits are enriched below; roughly 4.9% of the tested compounds scored in any of these assays.
# PP5 primary – PP5 phosphatase inhibitors, primary screen, biochemical, fluorescence. 0.18% of 320,000 active. inhibition, % at 6.7 µM. purified PP5c, OMFP substrate fluorescence. Serine/threonine-protein phosphatase 5 (Homo sapiens), P53041;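 active = inhibition above the campaign's mean inhibition across all tested compounds plus 3 SD, cut at about 9.5% in these data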;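 also: 0% = DMSO only and 100% = 100 µM cantharidin control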
# Calb FLC – C. albicans growth inhibition with fluconazole, primary screen, CaCi-2 strain, Alamar Blue fluorescence | C. albicans CaCi-2 (fluconazole-resistant clinical isolate) + fluconazole, 48 h | growth inhibition, % (concentration not given with the values) | 0.57% of 300,000 active | AID 1979, 2009;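 active = growth inhibition above about 58% in most replicates, limit read from the data, passing the limit was not always enough; inconclusive = exactly half the replicates above a set limit; inactive = most replicates below a set limit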;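 also: all wells also contain fluconazole at 8 µg/ml as a sub-toxic cotreatment; 0% = median of DMSO wells and 100% = median of geldanamycin control wells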
# CSC inhib – cancer stem cell viability inhibitors, primary screen, luminescence; cancer stem cell-like cells viability; inhibition, % at 7.5 µM; 1.1% of 300,000 active; AID 2717, 2010; in the data active = inhibition above about 75%; inconclusive = no clear call, values can overlap the other calls; tested in HMLE shEcad cells
# Mdm2 MdmX PPI – inhibitors of human Mdm2-MdmX association, primary screen, cell-based, luminescence, split luciferase, SaOS-2, uHTS. 3% of 330,000 active. inhibition, % at 8 µM. Protein Mdm4 (Homo sapiens) + E3 ubiquitin-protein ligase Mdm2 (Homo sapiens), …. SaOS-2 split-luciferase Mdm2/MdmX complementation;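 active = inhibition of at least 50% at 8 µM in the primary screen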
# Target sequence (O15151 whole entry, looked up): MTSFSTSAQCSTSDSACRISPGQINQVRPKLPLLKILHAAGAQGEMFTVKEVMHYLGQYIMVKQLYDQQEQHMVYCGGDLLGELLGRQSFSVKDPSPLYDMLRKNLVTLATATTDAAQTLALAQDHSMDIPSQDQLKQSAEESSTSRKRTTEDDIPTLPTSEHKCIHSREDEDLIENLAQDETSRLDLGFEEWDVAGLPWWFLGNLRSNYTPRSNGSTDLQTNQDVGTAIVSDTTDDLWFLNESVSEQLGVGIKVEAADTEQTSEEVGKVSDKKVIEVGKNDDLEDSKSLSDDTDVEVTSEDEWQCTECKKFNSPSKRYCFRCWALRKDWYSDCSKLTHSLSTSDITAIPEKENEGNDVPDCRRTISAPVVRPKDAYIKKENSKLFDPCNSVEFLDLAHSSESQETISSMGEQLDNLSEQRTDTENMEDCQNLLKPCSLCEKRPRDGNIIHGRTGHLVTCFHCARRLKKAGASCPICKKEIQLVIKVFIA
# Target sequence (Q00987 whole entry, looked up): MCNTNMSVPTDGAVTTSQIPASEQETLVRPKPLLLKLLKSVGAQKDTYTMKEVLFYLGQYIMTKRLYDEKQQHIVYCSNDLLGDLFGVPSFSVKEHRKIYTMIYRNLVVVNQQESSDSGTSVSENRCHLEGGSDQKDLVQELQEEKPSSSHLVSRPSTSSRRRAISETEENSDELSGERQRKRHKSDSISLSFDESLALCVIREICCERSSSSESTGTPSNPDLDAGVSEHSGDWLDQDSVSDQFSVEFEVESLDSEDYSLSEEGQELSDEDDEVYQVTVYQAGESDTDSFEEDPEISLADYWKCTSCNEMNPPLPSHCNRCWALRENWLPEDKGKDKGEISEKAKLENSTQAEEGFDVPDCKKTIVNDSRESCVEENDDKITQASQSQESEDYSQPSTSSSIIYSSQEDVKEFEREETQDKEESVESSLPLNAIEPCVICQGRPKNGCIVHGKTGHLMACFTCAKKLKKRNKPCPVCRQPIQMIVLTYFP
# PP1 inh – PP1-alpha phosphatase inhibitors, primary screen, counter-screen for PP5 inhibitor project, biochemical, fluorescence, OMFP substrate, single point; Serine/threonine-protein phosphatase PP1-alpha catalytic subunit (Homo sapiens), P62136; inhibition, % at 6.7 µM; 0.9% of 320,000 active; AID 2235, 2010; purified PP1alpha;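 active = inhibition above the mean inhibition of all tested compounds plus 3 SD, computed separately for each screening campaign, cut at about 15% in these data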
# Beta apoptosis – inhibitors of cytokine-induced beta cell apoptosis, primary screen, luminescence. INS-1E cytokine-induced death, ATP luminescence, 48 h; percent of positive-control rescue, neutral wells zero. protection from apoptosis, % (no concentration beside the values). 0.8% of 300,000 active;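 active = Every replicate reaches about 75%, or at least half do and their mean reaches it too, limit read from the data; inconclusive = At least half of replicates reach the limit but their mean does not; inactive = Under half of replicates reach the limit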;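 also: 0% = cytokine-treated negative control wells and 100% = positive control rescue; higher means more ATP so stronger rescue from cytokine killing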
# Mdm2-MdmX conf – Mdm2-MdmX complex disruptors, retested hits, confirmation, luminescence, single concentration | shares compounds with Mdm2 MdmX PPI | Mdm2-MdmX binding, luminescent assay | inhibition, % at 8 µM | 55% of 10,000 active; in the data active = inhibition above about 40%
# FLuc counter – full-length luciferase signal inhibition, confirmation, counter-screen for Mdm2/MdmX interaction inhibitor project, cell-based, single concentration, SaOS-2. shares compounds with Mdm2 MdmX PPI. 77% of 6,200 active. inhibition, % at 8 µM. AID 504607, 2011. SaOS-2 full-length luciferase counterscreen, luminescence;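 active = mean inhibition at 8 µM reaching about 37%, which flags the compound as non-specific, limit read from the data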;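 also: p53-null SaOS-2 cells with luciferase driven by a doxycycline-inducible promoter; compound on cells about two nights before reading with doxycycline added after day one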
# * marks the source's active call; other numbers are inactive results; ? = inconclusive; . = not tested or not shown.
SMILES,PP5 primary,Calb FLC,CSC inhib,Mdm2 MdmX PPI,PP1 inh,Beta apoptosis,Mdm2-MdmX conf,FLuc counter
Cn1cc(SCC(=O)Nc2nc3ccccc3s2)c2ccccc21,0,-7,-6,78*,-3,-26,67*,62*
Cn1c(N)c(C(=O)CSc2nc3ccccc3c(=O)n2Cc2ccccc2)c(=O)n(C)c1=O,-1,7,-2,89*,-1,5,44*,90*
COc1ccc(OC)c(/C=C/C(=O)N2CCCc3ccccc32)c1,2,-33,9,-7,-3,2,.,.
Cc1ccc(-c2nn(-c3cc(N4CCNCC4)ccc3[N+](=O)[O-])c(=O)c3ccccc23)cc1,-2,12,20,100*,6,6,29,.
CCOc1ccc(S(=O)(=O)NCc2ccccn2)cc1NC(=O)c1ccccc1,-3,4,51,58*,-9,.,75*,57*
O=C(Oc1ccccc1C(=O)Oc1ccccc1)c1cccnc1,0,-11,-9,52*,-10,4,4,.
Cc1ccc(NC(=O)C(Nc2cccc(C)c2)c2ccccc2)cc1 (stereo not drawn),1,4,25,16,0,-2,.,.
Cc1cc2c(C)cc(=O)[nH]c2cc1NC(=O)CCl,3,2,14,40,1,-15,.,.
COc1ccc(C(C)NC(=O)Cc2cccs2)cc1 (stereo not drawn),-3,-7,4,8,-1,0,.,.
COc1ccc(-n2c(=S)[nH]c3cc(C(=O)Nc4ccc(C)c(F)c4)ccc3c2=O)c(OC)c1,4,-8,16,15,5,24,.,.
Fc1ccc(N2CCN(c3ncnc4c3nnn4Cc3ccccc3Cl)CC2)cc1,-1,10,62,-5,-2,16,.,.
COc1cccc2oc3cc(C#CC4(O)CCCCC4)ccc3c(=O)c12,-1,-7,23,13,-4,0,.,.
COc1ccc2c(c1)-c1c(sn(-c3ccc(OC)c(OC)c3)c1=S)C(C)(C)N2,2,34,74,55*,-2,.,19,.
CS(=O)(=O)N1CCC(C(=O)Nc2ccccc2Br)CC1,1,-1,-19,24,-3,-4,.,.
Cc1nnc(N2CCCC(C(=O)NCc3ccccc3F)C2)c2nn(-c3ccccc3)c(C)c12 (stereo not drawn),-3,-5,-31,68*,-5,2,30,.
CN(C)c1ccc(/C=N/NC(=O)c2cc(-c3ccc4c(c3)OCO4)n[nH]2)cc1,3,2,66,52*,3,.,54*,65*
Cc1c(Cc2ccccc2)c(=O)oc2cc(O)ccc12,0,1,15,11,4,-5,.,.
COc1ccc(CCNC(=O)c2ccccc2NC(=O)CN2CCN(c3ccccc3O)CC2)cc1,.,.,.,54*,.,.,45*,97*
Cc1ccc(OCCn2cnc3c(N)ncnc32)cc1,-3,32,-32,72*,-5,4,11,.
O=C(c1cc2ccccc2cc1O)N1CCCC1,-1,-3,-16,14,-2,-2,.,.
Fc1ccc(-c2nnc3n2CCCCC3)cc1,2,19,-10,8,1,-3,.,.
Cn1cc(/C=C/C(=O)N2CCCC(C(=O)c3ccc(C(C)(C)C)cc3)C2)cn1 (stereo not drawn),2,4,63,9,-2,7,.,.
CCCCOP(=O)(c1ccc(N(C)C)cc1)C(O)c1ccc(OC)cc1 (stereo not drawn),3,7,6,1,2,-2,.,.
CN(Cc1ccccc1)C(=O)c1cn(C)c2ccc(S(=O)(=O)N3CCCC3)cc2c1=O,-2,0,4,8,-4,0,.,.
CCOc1cc(C=C(C(=O)OC)C(=O)OC)ccc1OCc1ccc([N+](=O)[O-])cc1,3,.,-13,96*,3,56,75*,44*
SMILES,PP5 primary,Calb FLC,CSC inhib,Mdm2 MdmX PPI,PP1 inh,Beta apoptosis,Mdm2-MdmX conf,FLuc counter
CC(NC(=O)Cn1cccc1C(=O)c1ccccc1)c1ccc2c(c1)OCCO2 (stereo not drawn),0,-25,.,13,-4,5,.,.
Cc1nn(-c2ccccc2)c(C)c1/C=N/NC(=O)c1cc(-c2ccccc2)n[nH]1,3,-16,73,59*,7,33,63*,79*
Cn1nc(-c2ccc(Cl)cc2)c2cc(C(=O)N3CCN(c4ccccn4)CC3)sc21,-4,1,66,55*,2,44,16,.
Cc1nc2ccccc2c(=O)n1/N=C/C=C/c1ccccc1,1,25,-4,9,-3,3,.,.
CCOc1ccc(-n2cc(-c3ccccc3)c3c(N4CCOCC4)ncnc32)cc1,2,-6,104*,74*,0,14,65*,83*
CC(C)[C@@H]1CC[C@@H](C)C[C@H]1OC(=O)C[n+]1cc(-c2ccc(Cl)cc2)n2c1CCCCC2,5,95*,22,78*,5,1,73*,29
CC(C)(C)n1nnnc1C(c1ccc(F)cc1)N(Cc1ccc(F)cc1)Cc1ccco1 (stereo not drawn),4,14,24,61*,6,77*,34,.
COc1ccc(OC)c(C(=O)/C=C/c2cccnc2)c1,1,0,49,68*,-1,-10,30,56*
C=CC[C@@H](CC(=O)N(CCO)Cc1ccccc1)C(=O)N[C@H](COC(=O)[C@@H](CC=C)Cc1ccc(F)cc1)Cc1c[nH]c2ccccc12,.,.,22,88*,.,-4,6,.
CC(C)CC(NC(=O)OC(C)(C)C)c1cn([C@@H](Cc2ccc(O)cc2)C(=O)N2CCN(C(=O)OC(C)(C)C)CC2)nn1 (stereo partly drawn),-8,8,10,22,-6,4,.,.
CCOc1ccc(NC(=O)CC2C(=O)N(C)C(=S)N2CCCc2ccccc2)cc1 (stereo not drawn),5,3,24,13,3,2,.,.
CN1CCC(N(C)C(=O)/C=C/c2cn(-c3ccccc3)nc2-c2cccs2)CC1,2,33,42,76*,3,5,35,67*
O=C(N/N=C/c1ccc([N+](=O)[O-])cc1)c1cccc(N2CCCC2=O)c1,1,1,1,23,-1,4,.,.
NC(N)=N/N=C/c1ccc(Cl)c(Cl)c1,0,2,6,49,-1,4,.,.
COc1ccc(C(=O)NNC2=NCCCCC2)cc1,4,-10,-15,7,0,5,.,.
